Compound activity deposited in PubChem by National Center for Advancing Translational Sciences (NCATS).
NPC1 prom act – qHTS Assay for NPC1 Promoter Activators; Huh7 NPC1 promoter luciferase reporter, 24 h; Potency, µM (titrated, usually from 9.22 µM), inactives show top-dose activation, usual class: activators; hit rate 2.4% among 320,000; further: % of control where 0% means no effect; nearly all actives have a fitted effect of over 60% in size
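Readout is luciferase luminescence, reflecting NPC1 promoter activation in stably transfected Huh7 cells after 24 h compound exposure at 37 °C in reduced-serum medium with 10% FBS.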
ELG1 genotox – qHTS screen for small molecules that induce genotoxicity in human embryonic kidney (HEK293T) cells expressing luciferase-tagged ELG1 | HEK293T ELG1-luciferase reporter, luminescence, 16 h | AID 504466, 2011 | Potency, µM (doses to about 46 µM), for inactives: at the top dose activity change, positive = activation, usual class: activators | hit rate 1.3% among 330,000; further: % of control where 0% means no effect; nearly all actives have a fitted effect of over 60% in size
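Luminescence read-out: rising ELG1-luciferase signal, reflecting elevated ELG1 protein under genetic stress, flags genotoxic compounds. Cells were treated for 16 hr at 37 °C before ONE-Glo detection.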
ELG1 DNA repair – qHTS screen for small molecules that inhibit ELG1-dependent DNA repair in human embryonic kidney (HEK293T) cells expressing luciferase-tagged ELG1; hit rate 2.3% among 330,000; Potency, µM (top dose mostly 46.1 µM), inactives show top-dose activity change, negative = inhibition, actives largely listed as inhibitors; HEK293T ELG1-luciferase reporter, luminescence, 16 h; DNA damage induced by 5-fluorouridine; further: on the % scale 0 is the no-effect control and ±100 the full control effect; nearly all actives have a fitted effect of over 55% in size
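DMSO vehicle served as the neutral condition. Each well held 2,000 cells given 5-fluorouridine plus compound; after 16 hr at 37 °C/5% CO2, ONE-Glo was added and luciferase measured 30 min later.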
Rab9 prom act – qHTS Assay for Rab9 Promoter Activators; Huh7 Rab9 promoter-luciferase reporter, luminescence, 24 h; Potency, µM (series often up to 9.22 µM), inactives show top-dose activation, negative = inhibition, actives largely listed as activators; hit rate 2.8% among 320,000; AID 485297, 2010; further: % of control where 0% means no effect; nearly all actives have a fitted effect of over 60% in size
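Quantitative HTS format; Huh7 Rab9-luciferase reporter cells (1500/well) receive compound 2 h post-plating, incubate 24 h at 37 °C, then get luciferase reagent for 10 min before luminescence reading.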
FLuc modulator – qHTS profiling assay for firefly luciferase inhibitor/activator using purifed enzyme and Km concentrations of substrates (counterscreen for miR-21 project); purified FLuc, Km substrates, luminescence inhibition; Potency, µM (doses to about 57.5 µM), for the others: top-dose activity change, negative = inhibition, hits mostly inhibitors; hit rate 6.9% among 360,000;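 further: plate controls were vehicle for no effect and reference inhibitor for full effect; nearly all actives have a fitted effect of over 55% in size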
Target sequence (P08659 whole entry, looked up): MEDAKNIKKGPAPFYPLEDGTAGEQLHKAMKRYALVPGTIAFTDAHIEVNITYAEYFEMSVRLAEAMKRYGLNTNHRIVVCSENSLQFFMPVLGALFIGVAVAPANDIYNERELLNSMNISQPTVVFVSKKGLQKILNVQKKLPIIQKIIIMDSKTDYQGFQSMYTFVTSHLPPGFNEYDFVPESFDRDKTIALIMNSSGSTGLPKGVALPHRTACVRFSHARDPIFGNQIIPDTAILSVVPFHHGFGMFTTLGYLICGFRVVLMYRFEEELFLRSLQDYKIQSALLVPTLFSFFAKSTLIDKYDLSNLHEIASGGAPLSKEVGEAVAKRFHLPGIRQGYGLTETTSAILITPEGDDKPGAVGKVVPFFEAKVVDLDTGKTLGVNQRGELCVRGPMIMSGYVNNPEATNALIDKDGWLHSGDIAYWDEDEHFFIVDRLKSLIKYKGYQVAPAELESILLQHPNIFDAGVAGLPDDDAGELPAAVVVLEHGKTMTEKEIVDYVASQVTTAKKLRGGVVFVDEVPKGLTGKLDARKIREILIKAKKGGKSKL
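Purified P. pyralis luciferase, 10 nM final, with Km-level 10 uM D-luciferin and 10 uM ATP in 50 mM Tris acetate pH 7.5, 10 mM Mg acetate, 0.01% Tween-20, 0.05% BSA; 6-point qHTS titration about 60 µM downward; luminescence read.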
SMN2 splice enh – qHTS Assay for Enhancers of SMN2 Splice Variant Expression; AID 1458, 2008; hit rate 2.8% among 210,000; Potency, µM (series often up to 46.1 µM), for the others: top-dose activity change, positive = activation, most hits filed as activators; HEK293 SMN2-luciferase splicing reporter, luminescence, 30-36 h; further: % of control where 0% means no effect; nearly all actives have a fitted effect of over 55% in size
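HEK293 cells carry an SMN2 […]–luciferase reporter in which exon 7 inclusion puts luciferase in frame. Cells were plated 10-12 h before compound addition, then incubated 30-36 h at 37C. ONE-Glo luminescence was read; sodium butyrate at 4.5 mM final served as control.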
Active calls of the source: *; ? = inconclusive; . = no result given; [ ] = dose if it differs, or a comment. This is a sample that favours compounds with a hit; in the whole collection about 9.2% have one here. The call rests on the fitted dose curve; in most records, active means well fitted curve in the direction sought with a large enough effect; inconclusive means small, poorly fitted or top-dose-only effect, or another doubt; inactive means no such curve, though single readings can be large; an effect the other way counts as inactive or inconclusive. Potency means the concentration at half of the fitted maximal effect.

SMILES	NPC1 prom act	ELG1 genotox	ELG1 DNA repair	Rab9 prom act	FLuc modulator	SMN2 splice enh
Cn1cccc1/C=N/NC(=O)CSc1nc2ccccc2n1C	-4.3%	-0.3%	-11.4%	2.0%	-7.9%	.
O=C(COc1ccc([N+](=O)[O-])cc1Cl)N(C1CCCCC1)C1CCS(=O)(=O)C1 (stereo not given)	1.2%	0.6%	17.0%	-4.1%	0.8%	.
Fc1ccccc1/C=N/Nc1nn[nH]n1	-2.6%	4.9%	2.9%	13.6%	0.5%	-15.9%
COc1cc(C(=O)NC(C)C2CC3CCC2C3)cc(OC)c1OC (stereo not given)	-4.2%	9.2%	-3.4%	-2.7%	-0.4%	.
Cc1ccc(SC[C@H](Cc2ccccc2)N2CC[C@@H](NC(=O)OCc3ccccc3)CCC2=O)cc1	-9.6%	-9.7%	-29.5%	3.7%	2.5%	.
Cc1cc2ncn(/N=C/c3cccnc3)c2cc1C	-3.0%	4.8%	-16.9%	-9.1%	?	-14.0%
O=C(N/N=C/c1cn(-c2ccccc2)nc1-c1ccc2c(c1)OCCO2)c1ccncc1	?	?	?	?	-17.6%	11.2µM*
COc1ccc(-c2ccc(SCc3ccccn3)nn2)cc1OC	-0.4%	-8.0%	-2.1%	-1.8%	?	7.7%
O=C(CCCN1C(=O)/C(=C/c2ccccc2Cl)SC1=S)NNC(=O)c1ccccc1Cl	-20.6%	-2.7%	?	-27.0%	7.57µM*	-34.6%
CCCCOC(=O)Nc1ccc(S(=O)(=O)Nc2nc(C)cc(C)n2)cc1	0.9%	3.3%	0.1%	0.6%	-0.9%	.
Cc1cccc(-n2ncc3c(NC4CCCCC4)ncnc32)c1	4.47µM*	?	?	2µM*	1.51µM*	?
Cc1cc(C(=O)N2CCN(c3ccc(F)cc3)CC2)on1	-3.7%	-4.9%	?	3.4%	1.0%	.
O=C(CNC(=O)c1cccc(Br)c1)N/N=C/c1ccc2c(c1)OCO2	-0.2%	?	20.8%	2.2%	16.9µM*	.
COc1cc(C(C)=O)ccc1OCC(O)CN1CCN(c2cc(C)cc(C)c2)CC1 (stereo not given)	-4.4%	-8.4%	13µM*	-6.1%	1.7%	.
O=C(N/N=C\c1c[nH]c2ccccc12)c1ccc(O)cc1	21.5%	11.6%	19.3%	16.7%	15.1µM*	.
O=C(CCN1C(=O)C2C3CCC(C3)C2C1=O)Nc1cccc(Cl)c1 (stereo not given)	-2.0%	-9.3%	5.2%	7.0%	4.1%	.
CCCC(=O)N1CCN(c2nc3ccccc3s2)CC1	1.41µM*	?	?	1.12µM*	7.57µM*	.
O=C(CSc1nnc(NC(=O)c2ccco2)s1)Nc1ccc(F)cc1	10.7%	3.9%	?	19.3%	15.1µM*	25.6%
COc1ccc(NC(=O)CN(C)S(=O)(=O)c2ccc3nc(C)sc3c2)cc1	.	.	.	.	-0.5%	.
Cc1nnc2ccc(-c3ccc(NS(=O)(=O)c4ccc(F)cc4F)cc3)nn12	-3.6%	20.6µM*	?	-3.6%	0.5%	.
Cc1ccc2nc(NC(=O)COC(=O)c3ccncc3)sc2c1	?	?	?	?	8.49µM*	?
CCn1c(=O)sc2cc(NC(=O)c3cccc(OC)c3)ccc21	.	.	.	.	?	20.0%
Cc1cc(C(=O)COC(=O)c2ccc(Cl)c(S(N)(=O)=O)c2)c(C)n1C1CC1	3.98µM*	15.3%	?	1.78µM*	4.78µM*	.
COc1ccc(-c2noc(CN(C(=O)C(C)(C)C)C(C)C)n2)cc1	18.1%	14.6µM*	?	25.9%	?	3.9%
COc1ccc(NC(=O)C(=O)c2cn(CC(=O)N3CCCC3)c3ccccc23)cc1	-16.0%	?	?	-20.7%	12µM*	.
SMILES	NPC1 prom act	ELG1 genotox	ELG1 DNA repair	Rab9 prom act	FLuc modulator	SMN2 splice enh
Cc1cccc(-c2cc3nc(C)cc(C)n3n2)c1	0.398µM*	?	?	0.447µM*	6.75µM*	.
CCc1cccc(C)c1NC(=O)Cn1ccn(-c2ccc(F)cc2)c(=O)c1=O	.	.	.	.	4.4%	.
CC(=O)c1ccc(NC(=O)c2ccc3snnc3c2)cc1	4.47µM*	14.6µM*	?	3.98µM*	?	.
C/C(=N/NC(=O)c1cc(-c2ccccc2)nc2c(Cl)cccc12)c1cccnc1	-0.8%	14.5%	?	0.8%	-8.3%	.
Cc1cccc(/C=N/NC(=O)c2ccc(F)cc2)n1	21.7%	16.6%	?	26.9%	12µM*	.
O=C(N/N=C\c1cn(-c2ccccc2)nc1-c1ccccc1)c1ccc2c(c1)OCO2	5.1%	-0.4%	?	-0.8%	4.78µM*	19.5%
Cc1ccc(SCc2nc(-c3ccccn3)no2)cc1	?	?	?	?	4.1%[2.3 µM]	?
Cc1cccc(N2CCN(C(=O)c3ccc(N4CCCC4=O)cc3)CC2)c1C	-0.1%	-10.8%	18.4µM*	0.2%	-0.5%	-33.5%
CC(=O)c1ccc(N2CCN(S(=O)(=O)c3cc4c(cc3C)NC(=O)CO4)CC2)cc1	-7.3%	15.4%	-14.8%	-4.3%	0.9%	.
O=C(NCc1ccccn1)C(=O)N/N=C/c1ccc2c(c1)OCO2	-2.4%	5.1%	-10.4%	9.9%	16.9µM*	.
COc1cc(/C=C/c2nc3ccccc3s2)cc(OC)c1O	6.9%	18.3µM*	?	?	19µM*	24.0%
COc1ccc2oc3ccc(OC)cc3c(=O)c2c1	3.16µM*	?	?	2.82µM*	3.01µM*	?
Cc1cc2ncn(CCC(=O)NC(C)(C)C)c2cc1C	-0.7%	-1.0%	?	-6.2%	-3.4%	.
CC(=O)Nc1ccc2c(c1)ncn2-c1ccccc1	2.82µM*	20.6µM*	?	1.41µM*	10.7µM*	.
CC1(c2ccc(Cl)cc2)NC(=O)N(CC(=O)N2CCN(S(=O)(=O)c3ccccc3)CC2)C1=O (stereo not given)	2.2%	-1.3%	-28.5%	2.8%	13.6%	.
CCN(CC)CCN(C(=O)CCOc1ccccc1)c1nc2ccc(F)cc2s1	4.0%	3.4%	?	-0.4%	2.7%	-12.1%
O=C(CSc1nc(O)c(C/C=C/c2ccccc2)c(=O)[nH]1)Nc1cccc(F)c1	.	.	.	.	10.7µM*	-7.9%
O=C(CCCOc1ccc(Cl)cc1Cl)Nc1ccc(O)cc1C(=O)O	-4.1%	-2.5%	-7.9%	-3.0%	?	.
O=C(Nc1ccncc1)c1ccc(F)cc1	1.3%	2.0%	-9.5%	0.2%	3.6%	-12.7%
